# Several values for one entry are separate records, joined by “and”; a condition that tells them apart may be missing. Equal entries are not always repeated. About 83,000 compounds went through this panel and 20% of them were active in at least one assay; those are over-represented in the sample as a whole.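 Each cell line was grown in a 96-well plate and treated with one concentration of compound for 48 hours. Values below 10 were considered active.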 Activity calls are given as the source filed them.
# System: NCI-H226 lung
# Assay: NCI-60 one-dose screen, 48 h (100 = growth as untreated, 0 = no growth, -100 = all killed)
# Conditions: 4.75 µM
# Protocol: Growth inhibition of the NCI-H226 human Non-Small Cell Lung tumor cell line is measured as a screen for anti-cancer activity. Cells are grown in 96 well plates and exposed to the test compound for 48 hours. Compounds are tested at a single concentration, which is 10^-5 M for most compounds. The reported endpoint is percent growth (GI% or GIPRCNT), where numbers from 0 - 100% represent growth inhibition, and numbers from -100% - 0 represent cell death. For example, a value of 40 represents 60% growth inhibition. A value of 0 means no net growth occurred over the course of the experiment. A value of -40 indicates 40% of cells at the beginning of the experiment died by the end of the experiment. A value of -100 means all cells are dead at the end of the experiment.
# NCI-60 Human Tumor Cell Lines Screen was performed using the standard one-dose NCI protocol, which is described in more detail at https://dtp.cancer.gov/discovery_development/nci-60/default.htm.
# Compounds with GIPRCNT values below 10 were considered active. Activity score was based on GIPRCNT using the following formula: […]
# Score is 0 for GIPRCNT values of 100 or above, 50 for GIPRCNT values of 0, and 100 for GIPRCNT values of -100.
row,Structure (SMILES),growth
1,CC(=O)OCC1OC([S-])C(OC(C)=O)C(OC(C)=O)C1OC(C)=O.[Au+].c1ccc(CN2[CH-]N(Cc3ccccc3)C(c3ccccc3)=C2c2ccccc2)cc1,9.99% (active)

# Same assay, conditions: 10 µM
row,Structure (SMILES),growth
1,CC(=O)OCC1OC([S-])C(OC(C)=O)C(OC(C)=O)C1OC(C)=O.[Au+].c1ccc(CN2[CH-]N(Cc3ccccc3)C(c3ccccc3)=C2c2ccccc2)cc1,92.1% (inactive)
2,O=C(O)CCCc1ccc(N(CCCl)CCCl)cc1,78.7% (inactive) and 88.2% (inactive)

# Same assay, conditions: 10 µM unless noted
row,Structure (SMILES),growth
1,Cc1cc(N)ccc1N,92% (inactive)
2,CC1=CC(=Nc2ccc(N(CCCl)CCCl)cc2)C=C(C)C1=O,44.5% (inactive)
3,CNC(=O)Oc1ccc(Cl)cc1SSc1cc(Cl)ccc1OC(=O)NC,102% (inactive)
4,CC[C@@H](C)C(=O)O[C@H]1[C@H](O)[C@H]2[C@@H](CN3C[C@@H](C)CC[C@H]3[C@@]2(C)O)[C@@H]2C[C@]34O[C@]5(O)[C@@H](OC(=O)[C@@](C)(O)CC)CC[C@@]3(C)[C@@H]5[C@@H](OC(C)=O)[C@@H](OC(C)=O)[C@H]4[C@@]21O,81.2% (inactive)
5,CO[C@H]1[C@H](O[C@@H]2C[C@@H]3C/C=C/C(=O)O[C@@H](CO)C[C@H](O)[C@@H]4C[C@H](C)[C@H](C/C=C\C=C\[C@H](C)C[C@H](C2)O3)O4)O[C@@H](C)[C@H](O)[C@H]1O,37.9% (inactive)
6,CC(=O)Cc1ccc2c(c1)OCO2,104% (inactive)
7,COc1cc2c(c(OC)c1OC)-c1ccc(O)cc1[C@@H](NC(C)=O)CC2,5.36% (active) and 46.3% (inactive)
8,O=C(NCCCN1CC1)Nc1cccc2ccccc12,102% (inactive) and 92.4% (inactive)
9,CCC1(CCSC#N)C(=O)NC(=O)NC1=O,104% (inactive)
10,Nc1c(Cl)c(Cl)nc(C(=O)O)c1Cl,102% (inactive)
11,COc1ccc(/C=C(/C)[N+](=O)[O-])cc1OC,88.7% (inactive) and 79.2% (inactive)
12,CC12CCC3C4CCC(=O)C=C4CCC3C1CC1CC(=O)OC12 (stereo not given),93.7% (inactive)
13,CC(C)CCC1C(=O)NC(=O)NC1=O,116% (inactive)
14,CC1=C2[C@H]3OC(=O)[C@@H](C)[C@@H]3CC[C@@]2(C)C=CC1=O,92% (inactive)
15,CCOC(=O)c1ccccc1C(=O)OCC,94.6% (inactive)
16,O=C(NC(Cl)=C(Cl)Cl)P(=O)(c1ccccc1)c1ccccc1,101% (inactive)
17,O=C1NC(=O)C(=Cc2ccccc2)C(=O)N1,96.1% (inactive) and 101% (inactive)
18,C[C@]12CC[C@H]3[C@@H](C[C@@H]4SC(Nc5ccccc5)=N[C@@]45C/C(=N/O)CC[C@]35C)[C@@H]1CCC2=O,114% (inactive)

row,Structure (SMILES),growth
1,C[C@]12CC[C@@H](OC(=O)N(CCCl)N=O)C[C@@H]1CC[C@@H]1[C@@H]2CC[C@]2(C)C(=O)CC[C@@H]12,88% (inactive)
2,O=S(OO)c1cc(Cl)c(O)c(Cl)c1 (stereo not given),109% (inactive)
3,O=S1(=O)OCCO1,103% (inactive)
4,O=C(O)c1ccccc1N(CCO)CCCl,102% (inactive)
5,N#Cc1ccc(Cl)cc1,109% (inactive)
6,CC(C)c1cccc(C(C)C)c1O,107% (inactive) and 103% (inactive)
7,O=c1[nH]c(=O)n(Cl)c(=O)n1Cl,98.4% (inactive) and 104% (inactive)
8,Cc1ccc(N2CCN(CCC#N)CC2)cc1,92.1% (inactive)
9,CCOC(=O)C1C(C=C(C)C)C1(C)C (stereo not given),107% (inactive)
10,Clc1ccc(COC(Cn2ccnc2)c2ccc(Cl)cc2Cl)c(Cl)c1 (stereo not given),68.3% (inactive) and 75.9% (inactive)
11,CCN1C(=O)NC(=O)C(C)(N2C(=O)c3c(F)c(F)c(F)c(F)c3C2=O)C1=O (stereo not given),105% (inactive)
12,C[Se]/C=C1/C(=O)N(c2c(Cl)cccc2Cl)c2ccccc21,10.9% (inactive)
13,CC1(C)N=C(N)N=C(N)N1c1ccc(CCC(=O)Nc2ccc(S(=O)(=O)F)cc2)cc1,65.3% (inactive)
14,COc1cc(-c2ccc(N)c(OC)c2)ccc1N,110% (inactive)
15,O=P1(N(CCCl)CCCl)NCCCO1 (stereo not given),101% (inactive)
16,COc1ccc(O)c2c(=O)c3c(OC)cc4c(c3oc12)[C@@H]1C=CO[C@@H]1O4,36.8% (inactive)
17,S=P(SP(=S)(c1ccccc1)c1ccccc1)(c1ccccc1)c1ccccc1,96.6% (inactive)
18,CC/C(=C(\c1ccc(OCCN2CCOCC2)cc1)c1ccc(OC(=O)Cc2ccccc2)cc1)c1ccc(Cl)cc1,106% (inactive)

# Same assay, conditions: 75 µM
row,Structure (SMILES),growth
1,O=C(O)CCCc1ccc(N(CCCl)CCCl)cc1,61.2% (inactive)

# — PubChem BioAssay (NCI)
